Key:
[1] = biological target: T1, Rhodopsin kinase GRK7 (Homo sapiens) (UniProt Q8WTQ7); conditions: at 10 µM
T1 sequence (whole entry): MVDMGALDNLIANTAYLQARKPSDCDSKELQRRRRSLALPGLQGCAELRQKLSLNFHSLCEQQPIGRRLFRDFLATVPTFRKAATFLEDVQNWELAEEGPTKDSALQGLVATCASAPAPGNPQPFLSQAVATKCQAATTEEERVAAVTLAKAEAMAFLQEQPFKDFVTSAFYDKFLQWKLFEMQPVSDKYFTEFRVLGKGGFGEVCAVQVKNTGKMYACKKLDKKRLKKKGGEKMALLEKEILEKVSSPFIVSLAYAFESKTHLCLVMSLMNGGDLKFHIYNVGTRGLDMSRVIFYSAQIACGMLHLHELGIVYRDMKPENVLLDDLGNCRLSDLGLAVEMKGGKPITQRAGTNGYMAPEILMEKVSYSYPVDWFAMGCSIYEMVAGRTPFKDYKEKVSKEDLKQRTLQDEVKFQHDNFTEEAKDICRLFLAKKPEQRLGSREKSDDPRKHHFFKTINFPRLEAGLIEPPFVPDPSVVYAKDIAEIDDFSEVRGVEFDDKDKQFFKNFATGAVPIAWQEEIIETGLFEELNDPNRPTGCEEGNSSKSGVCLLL

[2] = biological target: Glycogen synthase kinase-3 beta (Homo sapiens) (UniProt P49841); conditions: at 1 µM
[3] = biological target: Glycogen synthase kinase-3 beta (Homo sapiens) (UniProt P49841); conditions: at 10 µM
[4] = biological target: Homeodomain-interacting protein kinase 2 (Homo sapiens) (UniProt Q9H2X6); conditions: at 1 µM
[5] = biological target: Homeodomain-interacting protein kinase 2 (Homo sapiens) (UniProt Q9H2X6); conditions: at 10 µM
[6] = biological target: Homeodomain-interacting protein kinase 3 (Homo sapiens) (UniProt Q9H422); conditions: at 1 µM
[7] = biological target: Glycogen synthase kinase-3 alpha (Homo sapiens) (UniProt P49840); conditions: at 1 µM
[8] = biological target: Glycogen synthase kinase-3 alpha (Homo sapiens) (UniProt P49840); conditions: at 10 µM
[9] = biological target: Homeodomain-interacting protein kinase 1 (Homo sapiens) (UniProt Q86Z02); conditions: at 1 µM
[10] = biological target: Homeodomain-interacting protein kinase 1 (Homo sapiens) (UniProt Q86Z02); conditions: at 10 µM

Chain of Homeodomain-interacting protein kinase 1 (Homo sapiens) (Q86Z02 whole entry, looked up): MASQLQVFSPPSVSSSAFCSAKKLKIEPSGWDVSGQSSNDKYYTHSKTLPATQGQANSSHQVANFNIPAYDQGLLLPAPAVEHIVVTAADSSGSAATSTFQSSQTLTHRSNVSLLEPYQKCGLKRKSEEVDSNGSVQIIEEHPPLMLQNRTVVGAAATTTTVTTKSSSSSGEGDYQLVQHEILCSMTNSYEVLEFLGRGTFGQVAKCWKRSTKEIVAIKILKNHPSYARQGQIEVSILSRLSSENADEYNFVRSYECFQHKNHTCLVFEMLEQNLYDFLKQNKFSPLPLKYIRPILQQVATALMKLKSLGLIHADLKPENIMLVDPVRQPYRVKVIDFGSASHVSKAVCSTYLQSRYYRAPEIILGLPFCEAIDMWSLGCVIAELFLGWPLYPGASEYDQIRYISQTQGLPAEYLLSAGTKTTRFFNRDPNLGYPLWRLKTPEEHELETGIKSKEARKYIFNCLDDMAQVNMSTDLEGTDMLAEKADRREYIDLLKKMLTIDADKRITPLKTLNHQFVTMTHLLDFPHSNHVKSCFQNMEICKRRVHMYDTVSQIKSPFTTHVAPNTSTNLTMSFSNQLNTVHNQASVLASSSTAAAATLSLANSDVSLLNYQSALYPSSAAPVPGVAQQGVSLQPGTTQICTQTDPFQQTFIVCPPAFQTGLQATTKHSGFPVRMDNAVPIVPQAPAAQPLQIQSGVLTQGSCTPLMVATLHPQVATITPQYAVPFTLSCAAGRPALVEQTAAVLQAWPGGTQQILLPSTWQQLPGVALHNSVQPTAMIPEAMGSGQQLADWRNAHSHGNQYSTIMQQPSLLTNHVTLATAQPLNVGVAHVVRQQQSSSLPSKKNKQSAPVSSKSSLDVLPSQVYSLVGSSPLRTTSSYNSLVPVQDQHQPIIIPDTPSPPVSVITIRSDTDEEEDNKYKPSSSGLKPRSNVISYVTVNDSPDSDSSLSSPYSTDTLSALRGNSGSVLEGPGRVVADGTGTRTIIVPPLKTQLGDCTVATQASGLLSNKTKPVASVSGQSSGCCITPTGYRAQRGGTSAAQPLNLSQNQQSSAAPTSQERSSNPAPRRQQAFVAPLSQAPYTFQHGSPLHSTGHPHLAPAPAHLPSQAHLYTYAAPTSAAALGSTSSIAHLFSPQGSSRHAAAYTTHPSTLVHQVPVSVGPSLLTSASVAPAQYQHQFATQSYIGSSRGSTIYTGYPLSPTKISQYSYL
Chain of Glycogen synthase kinase-3 beta (Homo sapiens) (P49841 whole entry, looked up): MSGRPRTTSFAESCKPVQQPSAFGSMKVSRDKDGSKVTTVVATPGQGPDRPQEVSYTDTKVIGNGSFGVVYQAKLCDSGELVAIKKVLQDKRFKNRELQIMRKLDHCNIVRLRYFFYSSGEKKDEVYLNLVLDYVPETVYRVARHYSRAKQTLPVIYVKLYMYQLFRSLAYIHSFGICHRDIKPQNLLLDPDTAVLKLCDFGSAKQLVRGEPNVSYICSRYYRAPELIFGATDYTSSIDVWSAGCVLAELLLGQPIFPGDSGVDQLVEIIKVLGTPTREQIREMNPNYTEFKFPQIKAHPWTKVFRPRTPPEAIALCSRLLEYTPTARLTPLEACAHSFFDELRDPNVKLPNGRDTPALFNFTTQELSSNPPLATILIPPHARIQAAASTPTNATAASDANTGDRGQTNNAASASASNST
Chain of Homeodomain-interacting protein kinase 3 (Homo sapiens) (Q9H422 whole entry, looked up): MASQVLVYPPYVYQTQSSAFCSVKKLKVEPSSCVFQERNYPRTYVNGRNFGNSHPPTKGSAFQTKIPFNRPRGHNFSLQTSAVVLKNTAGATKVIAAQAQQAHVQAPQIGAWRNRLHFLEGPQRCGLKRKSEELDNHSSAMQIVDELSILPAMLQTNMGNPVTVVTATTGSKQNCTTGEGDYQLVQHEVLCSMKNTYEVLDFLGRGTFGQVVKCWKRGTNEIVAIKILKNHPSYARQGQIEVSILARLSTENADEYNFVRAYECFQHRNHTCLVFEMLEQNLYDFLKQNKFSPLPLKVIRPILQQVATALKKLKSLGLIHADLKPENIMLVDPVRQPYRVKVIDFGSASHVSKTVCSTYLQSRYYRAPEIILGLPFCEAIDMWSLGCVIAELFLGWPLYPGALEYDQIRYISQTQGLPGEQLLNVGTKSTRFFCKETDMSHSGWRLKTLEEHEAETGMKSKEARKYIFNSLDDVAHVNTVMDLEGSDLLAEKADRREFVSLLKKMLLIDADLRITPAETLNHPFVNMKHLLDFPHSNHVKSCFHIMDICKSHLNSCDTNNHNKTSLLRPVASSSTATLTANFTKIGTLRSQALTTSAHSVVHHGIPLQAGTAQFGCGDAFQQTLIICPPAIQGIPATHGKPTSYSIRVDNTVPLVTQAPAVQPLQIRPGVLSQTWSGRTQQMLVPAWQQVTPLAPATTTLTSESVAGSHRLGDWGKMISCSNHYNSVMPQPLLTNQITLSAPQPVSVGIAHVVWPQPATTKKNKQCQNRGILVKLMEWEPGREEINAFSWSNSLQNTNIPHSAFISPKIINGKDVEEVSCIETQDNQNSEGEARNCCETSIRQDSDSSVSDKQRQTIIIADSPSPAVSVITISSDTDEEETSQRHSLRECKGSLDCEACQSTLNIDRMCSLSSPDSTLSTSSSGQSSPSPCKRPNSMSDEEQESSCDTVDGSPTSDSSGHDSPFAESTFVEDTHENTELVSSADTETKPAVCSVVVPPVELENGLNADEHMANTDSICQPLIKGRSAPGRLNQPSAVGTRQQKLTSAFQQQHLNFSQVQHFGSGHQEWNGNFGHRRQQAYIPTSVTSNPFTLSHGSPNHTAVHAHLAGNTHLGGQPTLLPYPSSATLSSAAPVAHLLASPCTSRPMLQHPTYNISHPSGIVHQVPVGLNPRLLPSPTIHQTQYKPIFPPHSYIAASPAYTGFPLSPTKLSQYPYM
Chain of Homeodomain-interacting protein kinase 2 (Homo sapiens) (Q9H2X6 whole entry, looked up): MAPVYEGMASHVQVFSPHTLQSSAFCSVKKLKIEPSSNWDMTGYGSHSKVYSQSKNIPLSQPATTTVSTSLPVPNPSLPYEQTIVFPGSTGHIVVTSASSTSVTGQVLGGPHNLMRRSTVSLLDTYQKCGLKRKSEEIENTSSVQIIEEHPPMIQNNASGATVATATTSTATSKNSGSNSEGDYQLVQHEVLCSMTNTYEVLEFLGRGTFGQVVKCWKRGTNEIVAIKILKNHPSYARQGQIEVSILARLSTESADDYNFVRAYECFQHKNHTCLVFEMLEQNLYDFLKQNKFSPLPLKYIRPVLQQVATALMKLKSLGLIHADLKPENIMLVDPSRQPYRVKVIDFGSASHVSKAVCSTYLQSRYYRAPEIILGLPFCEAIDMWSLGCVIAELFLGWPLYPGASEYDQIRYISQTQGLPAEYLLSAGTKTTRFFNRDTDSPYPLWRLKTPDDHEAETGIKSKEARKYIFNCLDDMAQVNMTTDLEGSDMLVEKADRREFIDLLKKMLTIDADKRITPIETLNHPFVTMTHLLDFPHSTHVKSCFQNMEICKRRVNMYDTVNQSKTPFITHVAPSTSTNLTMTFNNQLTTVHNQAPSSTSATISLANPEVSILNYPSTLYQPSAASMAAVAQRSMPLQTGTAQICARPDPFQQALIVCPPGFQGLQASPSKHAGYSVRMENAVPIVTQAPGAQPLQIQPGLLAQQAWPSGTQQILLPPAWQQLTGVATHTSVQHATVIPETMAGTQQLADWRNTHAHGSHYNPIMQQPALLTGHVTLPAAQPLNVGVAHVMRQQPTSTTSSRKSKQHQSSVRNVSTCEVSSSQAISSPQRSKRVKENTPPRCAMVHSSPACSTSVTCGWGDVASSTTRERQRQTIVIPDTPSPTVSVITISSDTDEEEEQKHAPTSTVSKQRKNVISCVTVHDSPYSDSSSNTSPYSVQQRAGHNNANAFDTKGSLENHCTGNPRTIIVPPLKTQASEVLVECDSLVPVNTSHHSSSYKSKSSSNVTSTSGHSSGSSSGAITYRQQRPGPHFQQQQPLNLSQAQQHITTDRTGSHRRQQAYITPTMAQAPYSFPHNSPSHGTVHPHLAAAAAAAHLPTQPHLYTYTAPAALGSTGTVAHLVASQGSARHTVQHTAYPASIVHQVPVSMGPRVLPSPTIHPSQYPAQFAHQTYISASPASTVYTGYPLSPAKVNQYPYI
Chain of Glycogen synthase kinase-3 alpha (Homo sapiens) (P49840 2-483 limits assumed): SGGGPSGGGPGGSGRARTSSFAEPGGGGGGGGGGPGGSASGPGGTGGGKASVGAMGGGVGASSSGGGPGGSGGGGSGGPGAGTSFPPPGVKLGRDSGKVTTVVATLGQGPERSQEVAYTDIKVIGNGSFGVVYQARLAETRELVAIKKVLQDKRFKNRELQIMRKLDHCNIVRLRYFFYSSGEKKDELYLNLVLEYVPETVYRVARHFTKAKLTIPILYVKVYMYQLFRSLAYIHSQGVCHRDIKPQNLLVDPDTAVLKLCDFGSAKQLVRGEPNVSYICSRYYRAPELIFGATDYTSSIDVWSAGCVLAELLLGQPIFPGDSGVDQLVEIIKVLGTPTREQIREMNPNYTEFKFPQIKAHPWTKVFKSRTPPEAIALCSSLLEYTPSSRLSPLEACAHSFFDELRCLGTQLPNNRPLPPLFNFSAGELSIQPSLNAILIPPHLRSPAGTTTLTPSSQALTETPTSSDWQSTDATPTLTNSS

c1ccc(-c2n[nH]c3c2oc2ccccc23)cc1
residual activity [1]: 64% | residual activity [2]: 95% | residual activity [3]: 67% | residual activity [4]: 98% | residual activity [5]: 58% | residual activity [6]: 92%

O=[N+]([O-])c1ccc(-c2nc(-c3ccc(F)cc3)c(-c3ccncc3)[nH]2)cc1
residual activity [1]: 92% | residual activity [7]: 99% | residual activity [8]: 84% | residual activity [2]: 73% | residual activity [3]: 83% | residual activity [9]: 111% | residual activity [4]: 107% | residual activity [5]: 100% | residual activity [6]: 110%

COc1cc2ncnc(N3CCN(C(=O)Nc4ccc(Oc5ccccc5)cc4)CC3)c2cc1OC
residual activity [1]: 82% | residual activity [7]: 103% | residual activity [8]: 146% | residual activity [2]: 99% | residual activity [3]: 148% | residual activity [9]: 96% | residual activity [10]: 96% | residual activity [4]: 95% | residual activity [5]: 77% | residual activity [6]: 95%

COc1ccc(CNc2nc(N(CCO)CCO)nc3c2ncn3C(C)C)cc1
residual activity [1]: 69% | residual activity [7]: 74% | residual activity [8]: 75% | residual activity [2]: 91% | residual activity [3]: 102% | residual activity [9]: 102% | residual activity [10]: 88% | residual activity [4]: 98% | residual activity [5]: 82% | residual activity [6]: 105%

CC(=O)O/N=C1\C(=C2\C(=O)Nc3cc(Br)ccc32)Nc2ccccc21
residual activity [1]: 87% | residual activity [7]: 4% | residual activity [8]: 0% | residual activity [2]: 14% | residual activity [3]: 2% | residual activity [9]: 95% | residual activity [10]: 85% | residual activity [4]: 84% | residual activity [5]: 43% | residual activity [6]: 93%

N#CCCc1ccc2c(c1)-c1[nH]c3ccc([N+](=O)[O-])cc3c1CC(=O)N2
residual activity [7]: 1% | residual activity [8]: 0% | residual activity [2]: -3% | residual activity [3]: 0% | residual activity [4]: 64% | residual activity [5]: 24%

CC(=O)c1ccc(N2CCOCC2)cc1O
residual activity [1]: 90% | residual activity [2]: 101% | residual activity [3]: 109% | residual activity [9]: 97% | residual activity [10]: 104% | residual activity [4]: 100% | residual activity [5]: 94% | residual activity [6]: 95%

Cc1cccc(-c2[nH]c(C(C)(C)C)nc2-c2ccc3c(c2)OCO3)n1
residual activity [1]: 97% | residual activity [2]: 104% | residual activity [3]: 93% | residual activity [9]: 93% | residual activity [10]: 102% | residual activity [4]: 97% | residual activity [5]: 96%

O=C1c2ccccc2-[n+]2ccc3c([nH]c4ccccc43)c21
residual activity [1]: 84% | residual activity [7]: 107% | residual activity [8]: 103% | residual activity [2]: 120% | residual activity [3]: 103% | residual activity [9]: 97% | residual activity [10]: 90% | residual activity [4]: 96% | residual activity [5]: 91% | residual activity [6]: 77%

c1ccc2c(-c3ccncc3)c[nH]c2c1
residual activity [1]: 79% | residual activity [8]: 135% | residual activity [2]: 94% | residual activity [3]: 88% | residual activity [9]: 95% | residual activity [10]: 98% | residual activity [4]: 100% | residual activity [5]: 85% | residual activity [6]: 95%

CO[C@H]1C[C@@H]2CC[C@@H](C)[C@@](O)(O2)C(=O)C(=O)N2CCCC[C@H]2C(=O)O[C@H]([C@H](C)C[C@@H]2CC[C@@H](O)[C@H](OC)C2)CC(=O)[C@H](C)/C=C(\C)[C@@H](O)[C@@H](OC)C(=O)[C@H](C)C[C@H](C)/C=C/C=C/C=C/1C
residual activity [1]: 86% | residual activity [7]: 117% | residual activity [8]: 193% | residual activity [2]: 96% | residual activity [9]: 91% | residual activity [10]: 101% | residual activity [4]: 103% | residual activity [5]: 99% | residual activity [6]: 91%

CCN(CC)C(=O)c1ccc(Nc2nc(OCC3CCCCC3)c3nc[nH]c3n2)cc1
residual activity [1]: 78% | residual activity [7]: 72% | residual activity [8]: 15% | residual activity [2]: 75% | residual activity [3]: 26% | residual activity [5]: 28% | residual activity [6]: 99%

O=C1Nc2ccc(Br)cc2/C1=C\c1cc2c([nH]1)CCCC2
residual activity [7]: 113% | residual activity [8]: 122% | residual activity [10]: 99% | residual activity [4]: 82% | residual activity [6]: 97%

COc1cccc(-c2cc(=O)c3ccccc3o2)c1N
residual activity [1]: 97% | residual activity [8]: 77% | residual activity [2]: 106% | residual activity [3]: 103% | residual activity [9]: 112% | residual activity [10]: 92% | residual activity [4]: 109% | residual activity [5]: 95% | residual activity [6]: 99%

Oc1ccc(Nc2nc(-c3ccc(Cl)cc3)cs2)cc1
residual activity [1]: 103% | residual activity [7]: 97% | residual activity [8]: 88% | residual activity [2]: 131% | residual activity [3]: 114% | residual activity [10]: 95% | residual activity [4]: 92% | residual activity [5]: 89% | residual activity [6]: 105%

c1ccc(-c2n[nH]cc2-c2ccnc3ccccc23)nc1
residual activity [1]: 87% | residual activity [2]: 85% | residual activity [9]: 98% | residual activity [10]: 105% | residual activity [4]: 98% | residual activity [5]: 101% | residual activity [6]: 100%

N#CC(C#N)=C(N)/C(C#N)=C/c1ccc(O)cc1
residual activity [1]: 91% | residual activity [2]: 83% | residual activity [3]: 88% | residual activity [9]: 97% | residual activity [10]: 99% | residual activity [4]: 91% | residual activity [5]: 78%

O=Nc1c(-c2c(O)[nH]c3ccccc23)[nH]c2ccccc12
residual activity [1]: 18% | residual activity [7]: 5% | residual activity [8]: 1% | residual activity [2]: 10% | residual activity [3]: 1% | residual activity [9]: 90% | residual activity [10]: 73% | residual activity [4]: 48% | residual activity [5]: 8% | residual activity [6]: 88%

Nc1cccc(-c2cc3c(Oc4cccc(O)c4)ncnc3[nH]2)c1
residual activity [1]: 91% | residual activity [7]: 27% | residual activity [8]: 3% | residual activity [2]: 22% | residual activity [3]: 6% | residual activity [4]: 95% | residual activity [5]: 54%

CCN(CC)CCCCN1c2ccccc2Oc2ccc(Cl)cc21
residual activity [1]: 95% | residual activity [7]: 133% | residual activity [8]: 124% | residual activity [2]: 103% | residual activity [3]: 129% | residual activity [9]: 103% | residual activity [10]: 113% | residual activity [4]: 108% | residual activity [5]: 96% | residual activity [6]: 97%

COc1cc2ncnc(Nc3ccc(NC(=O)c4ccccc4)cc3)c2cc1OC
residual activity [1]: 95% | residual activity [2]: 97% | residual activity [3]: 104% | residual activity [9]: 102% | residual activity [10]: 97% | residual activity [4]: 99% | residual activity [5]: 87% | residual activity [6]: 101%

COc1cc2ncc(-c3ccccc3)nc2cc1OC
residual activity [2]: 93% | residual activity [3]: 138% | residual activity [4]: 96% | residual activity [5]: 97% | residual activity [6]: 100%

CO[C@@H]1[C@H](N(C)C(=O)c2ccccc2)C[C@H]2O[C@]1(C)n1c3ccccc3c3c4c(c5c6ccccc6n2c5c31)C(=O)NC4
residual activity [1]: 3% | residual activity [7]: 17% | residual activity [8]: 14% | residual activity [2]: 39% | residual activity [3]: 19% | residual activity [9]: 95% | residual activity [10]: 83% | residual activity [4]: 75% | residual activity [5]: 35% | residual activity [6]: 80%

CNc1cc2c(Nc3cccc(Br)c3)ncnc2cn1
residual activity [1]: 81% | residual activity [7]: 123% | residual activity [8]: 91% | residual activity [2]: 106% | residual activity [3]: 117% | residual activity [9]: 103% | residual activity [10]: 101% | residual activity [4]: 108% | residual activity [5]: 97% | residual activity [6]: 100%

Cn1cnc2cc3c(Nc4cccc(Br)c4)ncnc3cc21
residual activity [1]: 86% | residual activity [7]: 103% | residual activity [8]: 105% | residual activity [2]: 102% | residual activity [3]: 82% | residual activity [9]: 96% | residual activity [10]: 105% | residual activity [4]: 102% | residual activity [5]: 92% | residual activity [6]: 95%

CC[n+]1c(/C=C/N(C)c2ccccc2)n(-c2ccccc2)c2ccc(-c3nc4ccccc4s3)cc21
residual activity [1]: 97% | residual activity [7]: 122% | residual activity [2]: 109% | residual activity [3]: 116% | residual activity [9]: 102% | residual activity [10]: 93% | residual activity [4]: 95% | residual activity [5]: 77% | residual activity [6]: 99%

CC#CC(=O)Nc1cc2c(Nc3ccc(F)c(Cl)c3)ncnc2cn1
residual activity [1]: 76% | residual activity [7]: 129% | residual activity [8]: 125% | residual activity [2]: 97% | residual activity [3]: 82% | residual activity [9]: 98% | residual activity [10]: 111% | residual activity [4]: 103% | residual activity [5]: 103% | residual activity [6]: 88%

Nc1nc(Nc2ccc(S(N)(=O)=O)cc2)nn1C(=S)Nc1c(F)cccc1F
residual activity [7]: 3% | residual activity [8]: 2% | residual activity [2]: 4% | residual activity [3]: 0% | residual activity [9]: 30% | residual activity [10]: 47% | residual activity [4]: 12% | residual activity [5]: 0% | residual activity [6]: 25%

Source: ChEMBL document CHEMBL2218924, “A broad activity screen in support of a chemogenomic map for kinase signalling research and drug discovery” (Biochem J, 2013)
